Test results as given in the supplement of paper PMC6555819.

What was measured:
Test in all cases: PBM binding z-score (relative to random genomic background probes); higher = stronger binding; sequences stand for … in GC…GCGATTGACAGCGTAGAATGAAGG
[1] = test system: RARb homodimer (NR concentration 270 nM)
In short: (§1)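 Scanned fluorescence from custom Agilent 4×180K protein-binding microarrays was regression-normalized. Binding z-scores use random background probes as reference. Ligand-free nuclear receptor dimers were incubated on the arrays for 1 h and detected with antibodies against each partner (one per run).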

[2] = test system: RARg:RXRa (NR concentration 270 nM, RXRa partner concentration 90 nM)
In short: as §1

[3] = test system: RARg homodimer (NR concentration 270 nM)
In short: as §1

[4] = test system: RXRa DBDmut IVT, anti-RXR (DBD mutation: RXRa K156A/R161A, NR concentration 90 nM)
In short: as §1

[5] = test system: RXRa homodimer (NR concentration 180 nM)
In short: as §1

[6] = test system: THRa:RXRa (NR concentration 90 nM, RXRa partner concentration 90 nM)
In short: as §1

[7] = test system: THRa homodimer (NR concentration 90 nM)
In short: as §1

[8] = test system: VDR homodimer (NR concentration 270 nM)
In short: as §1

Sequence	PBM binding z-score [1]	PBM binding z-score [2]	PBM binding z-score [3]	PBM binding z-score [4]	PBM binding z-score [5]	PBM binding z-score [6]	PBM binding z-score [7]	PBM binding z-score [8]
TGAAGGAGGTTAAAGATCAGGGAACGTGGCGTCG	1.01	1.89	0.932	-0.223	3.25	1.26	0.214	0.438
TCTCGGAGGATACGAAGGTCAGAGCTTTCCAGAG	2.95	1.93	2.03	0.133	1.65	1.57	-0.156	0.224
CGTCCAAGCTCAAGGTCAGTGAAAGAGACTCGAA	3.16	2.55	3.24	0.755	1.81	2.87	1.83	1.18
AATACAGGGTCATCGTAGCCCAGAGTACGCACAG	3.25	5.57	4.42	3.46	6.57	3.69	1.34	3.87
CAAACTAGGTCAAGGGTCAAAGTCGAGCCAACCA	4.7	7.41	6.13	2.47	8.6	4.36	1.45	3.15
CCTCGGAGGACAACAGGAGGTCCGAGCTGCCAGA	0.279	0.372	0.854	-0.16	-0.455	0.4	-0.324	-0.197
ACACACAGGTGATGAAGGTAACTCAGGCTATCAT	0.43	0.435	0.664	0.355	0.276	1.06	0.194	0.17
ATAAGTAGGTTACATCCGGGTCATTCAGGCTATG	2.83	3.41	2.17	1.37	3.12	3.72	2.7	3.19
CCGAGTCGGTTATGGGGCATTCAGGCAACGGTGA	0.462	-0.0743	-0.117	-0.648	-0.27	0.224	-0.00692	0.0226
CCTACCGGGCCAAAGGTCATTGATTCCAATGCTC	4.57	5.86	4.58	0.593	6.64	3.68	1.12	2.38
AATACTGGGTCATCGTAGGCCAGAGTACGCACAG	3.24	3.52	3.91	0.934	3.11	3.85	0.749	1
ACTATTAGTTGAGACGAGGTCAACCGATAGGTTG	4.05	3.81	3.37	1.57	4.82	4.73	3.82	3.21
CCTGTTAGGTCAATGGTCAGCTAAAGCAGCTCGC	3.5	4.07	4.93	2.35	2.63	3.16	2.18	0.926
ATCGAAAGGTCGTGGTGAGTATAGAGAAAGGGAA	2.85	4.45	3.8	1.52	4.79	2.82	0.58	1.23
AGGCAAAGTTCACTAGGTAACGTAAGATTCAGCT	3.64	4.78	5.51	4.22	3.75	2.15	0.37	4.15
TCGAGTAGGTTGGGGGCATTCAGAATGGCGTCGA	1.42	1.32	0.732	1.74	1.57	2.11	1.52	3.27
TCTGCTAGGTCCACGATGGTCAGCTAATCTGCTA	-0.207	-0.213	-0.0544	0.651	-0.333	-0.32	-0.873	-0.326
TCATAAAGGTAAAAGGTGAAAGTCGGTGTGGTAA	2.25	2.87	1.28	1.94	4.16	2.34	0.408	0.435
ATCTCTAGGTAACCAAGTTCAGTGGATGCCGAAC	1.38	0.761	0.959	0.576	0.536	1.46	0.709	2.45

Sequence	PBM binding z-score [1]	PBM binding z-score [2]	PBM binding z-score [3]	PBM binding z-score [4]	PBM binding z-score [5]	PBM binding z-score [6]	PBM binding z-score [7]	PBM binding z-score [8]
ACTCGGAGTACAAAGGTCAGAGCTACGCCAGTGA	4.27	5.22	4.7	2.11	5.37	2.64	-0.258	1.63
ACTAGTTGGTCAGCTGAGGTGACACACAATTCGG	1.74	1.34	1.29	-0.108	0.902	4.41	2.03	0.149
ACTATTAGTTGAGACGAGGGTAACCGATAGGTTG	0.218	0.256	0.596	0.227	0.443	1.55	-0.208	0.283
TAGCCTAGGTTAGATCGGGCCAGTATACGCTATA	-0.0792	-0.00796	0.127	-0.662	-0.141	2.61	-0.725	-0.374
CCAGACAGGTGAGACGGTAACTCAGCCTCGATTA	0.4	-0.0368	0.0246	0.0275	-0.179	-0.0755	0.114	0.029
AATACAGGGTCATCGTAGGCCATAGTACGCACAG	3.72	5.77	4.97	3.55	6.52	4.94	1.54	3.64
GGAACTAGGGCATTCGAGTTGATAGCATGGCGAT	0.555	0.292	0.971	0.774	0.131	2.13	-0.433	0.769
TCTATTTGGTCAAAGGTCACACACTCGAAATGCG	5.34	7.07	6.16	2.49	7.9	4.24	2.77	2.96
CCAGACAGGTGAAAGCTAACTCAGTCTGGTACGC	-0.273	0.135	0.254	-0.328	0.326	-0.0859	-0.832	-0.146
GCTGCTGGGTCAACTGATGGTCAGCTAAAGCTCG	3.36	5.04	4.22	1.22	3.13	2.41	0.228	-0.125
TCTTGTAGATCAGCGGGTTAAGAAAGCTGGCCAA	0.0505	-0.0561	-0.559	0.982	0.349	0.0519	-0.241	-0.169
TCGTGTAGGTTAGGGGCATTCAGAATGGCGTCGA	1.37	0.648	0.819	1.09	0.961	1.3	0.787	0.922
TTACCAAGGTGAAAGGTGGTTGATGCACGCCTTG	0.622	0.898	0.626	-0.437	1.61	1.73	0.529	-0.166
GCTAGCAGGCCGTTTGGGTCACTCAATGACGGGC	1.43	0.678	0.649	-0.318	0.67	1.61	0.166	0.089
CCTATTGGTTGACCATAAGGGCAACCGAAGCTCG	1.47	0.997	0.631	-0.724	0.512	1.62	0.504	-0.166
GCTGCTAGGGCAGGTTGGTCAGCTAACGGGTACG	0.705	-0.148	0.544	-0.241	-0.467	-0.443	-0.665	-0.232
AGGCAAAGTTCAGGACGAGGTAACGTAAAGCACG	3.36	4.68	5.16	2.98	3.23	3.87	1.95	2.35
CCTCGGAGGACAACAGGAGGTCAGTGCTGCCAGA	3.56	3.16	3.22	0.309	1.28	2.64	0.965	1.21
AGTCAAAGTTCAGGACGAGGTAACGAAAAGCACG	2.94	4.74	4.62	2.71	3.34	3.75	1.77	2.11

Sequence	PBM binding z-score [1]	PBM binding z-score [2]	PBM binding z-score [3]	PBM binding z-score [4]	PBM binding z-score [5]	PBM binding z-score [6]	PBM binding z-score [7]	PBM binding z-score [8]
CCAGACAGGTGAAAGGCAACTCAGTCTGGTACGC	0.304	0.225	0.332	-0.268	0.712	0.000923	-0.701	0.202
AGAATGAGGTTAAGAGCAGGGAAACAGAATACAT	0.878	2	1.27	0.729	2.46	2.19	0.347	0.0105
CCTAGTTGGGCAAGGTCACACACGCTATAGGTAC	3.9	4.2	3.87	1.51	4.41	3.79	3.23	2.77
CCTACTGTGCCACGAAAGGTCATTGATTCAGTGA	4.67	4.41	3.73	1.43	4.76	3.46	1.67	2.34
CCTTACGGGTCACTCCCGGTTATAGCATCGGAGT	2.94	4.42	4.31	1.43	4.33	3.71	0.272	1.14
TAGCCTAGGTCATTGGGCCAGGATAGTACGCATC	2.8	3.79	4.56	1.25	2.67	2.74	0.55	0.858
CCTGCTAGGTCAATGGTCTGCTAAAGCAGCTCGC	2.64	3.31	3.96	1.75	1.63	2.31	0.724	-0.14
CGTCCAAGGTCAAGGTCAGTGTAAGAGACTCGAA	4.82	6.56	7.36	3.69	6.28	4.39	3.57	3.32
TGTAGTTGGTCACGGAGGTCACACACGACGGGTA	4.39	4.74	4.47	-0.214	4.76	3.6	2.44	2.45
AGTCAAAGTTCACTAGGTAACGTGAGATTCAGCT	3.59	4.82	5.55	3.83	3.61	1.87	0.0345	3.17
AGTCAAAGTTCATCTAGGTAACGTTAGATATGCT	3.74	5.6	6.39	4.62	4.96	2.94	0.114	5.6
AATACAGGGTCATCGTAGGCCACAGTACGCACAG	4.02	6	5.52	3.39	6.9	4.93	1.72	3.13
TCTAGTTGTTCACGGAGGTCACACACGACGGGTA	4.05	3.97	3.7	1.18	4.36	3.39	2.47	3.06
GGAACGAGGGCATTCGAGTGGATAGCATGGCGAT	0.402	0.904	1.23	2.83	0.651	1.69	-0.704	1.87
TTACCAAGGTGAGCTGAGGTCGTTAATCCAACTC	1.49	0.963	0.731	-0.172	1.12	4.42	1.8	1.33
GCTGCTAGGTCAGGTTGGTCAGCAAACGGGTACG	2.84	2.72	3.54	0.377	1.03	1.92	0.409	0.182
TCTATTAGTTGATTAGTGCAACCGAAACAGCGGA	0.0135	0.467	0.362	0.964	0.333	0.158	0.00829	0.654
ATCGAAAAGTCGACGAGGTGAGTATACACCGTTT	0.0886	0.532	0.571	-0.248	0.751	1.74	0.716	-0.201
CAGCCTAGGCCAGGGCCAGTATAGGAGGAACGTT	-0.366	-0.536	0.11	-1.57	-0.601	-0.884	-0.601	-0.322
